This is part of a sample that, as a whole, favours compounds with a hit. Of some 79,000 tested, about 15% had one in any assay. A number with no mark means an inactive call. Calls of active or inactive are those of the source. Cut-off read from the data, not from the text of the source: active = growth inhibition above about 70%; inactive = the rest.
Experiments:
[1] = NCI Yeast Anticancer Drug Screen. Data for the rad52 strain (AID 147);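 note: 0% = growth of vehicle-treated control cultures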; conditions: S. cerevisiae rad52 mutant growth inhibition, hits give high values
Summary of the method: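 Compounds are applied to a genetically defined yeast strain lacking normal DNA damage repair, and inhibition of growth is expressed relative to cultures given vehicle only.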

[2] = NCI Yeast Anticancer Drug Screen. Data for the wt1 strain (AID 149);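 note: 0% = growth of vehicle-treated wt1 cultures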; conditions: S. cerevisiae wt1 strain (SPY 50644) growth inhibition, hits give high values
Summary of the method: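 Compounds are added to wt1 yeast cultures. Growth is then measured. Inhibition is expressed relative to vehicle-treated controls.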

[3] = NCI Yeast Anticancer Drug Screen. Data for the rad50EPP+ strain (AID 151);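 note: 0% = growth of vehicle-treated control cultures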; conditions: S. cerevisiae rad50 mutant strain, hits give high values
Summary of the method: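 Compounds were applied to the rad50EPP+ yeast strain, which bears a defined DNA repair alteration, and growth inhibition was determined relative to vehicle-treated cultures.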

[4] = NCI Yeast Anticancer Drug Screen. Data for the rad50 strain (AID 155);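 note: 0% = growth of vehicle-only cultures of the same strain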; conditions: S. cerevisiae rad50 strain growth inhibition, hits give high values
Summary of the method: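 Inhibition values express reduced yeast growth in compound-treated cultures relative to vehicle-treated controls.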

[5] = NCI Yeast Anticancer Drug Screen. Data for the mec2-1 strain (AID 157); conditions: S. cerevisiae mec2-1 strain, hits give high values
Summary of the method: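 Strain: mec2-1 (DNA repair/cell cycle alteration). Compound exposure, then growth measured; inhibition expressed relative to vehicle.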

[6] = NCI Yeast Anticancer Drug Screen. Data for the rad14 strain (AID 159);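 note: 0% = growth of vehicle-treated control cultures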; conditions: S. cerevisiae rad14 strain growth inhibition, hits give high values
Summary of the method: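 A mutant yeast strain defective in DNA damage repair is treated with compound; inhibition of its growth is scored against untreated, vehicle-exposed cultures.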

[7] = NCI Yeast Anticancer Drug Screen. Data for the sgs1 mgt1 strain (AID 161);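 note: 0% = growth of cultures given vehicle only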; conditions: S. cerevisiae sgs1 mgt1 strain, hits give high values
Summary of the method: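 Inhibition of yeast growth, normalised to vehicle-treated controls, is reported for a strain bearing genetic alterations in DNA damage repair.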

[8] = NCI Yeast Anticancer Drug Screen. Data for the CLN2oe strain (AID 163);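 note: 0% = growth of vehicle-only control cultures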; conditions: S. cerevisiae CLN2oe strain, hits give high values
Summary of the method: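 Growth of a genetically modified yeast strain is measured after compound exposure and compared with cultures given vehicle alone.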

[9] = NCI Yeast Anticancer Drug Screen. Data for the cln2 rad14 strain (AID 165);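 note: 0% = growth equal to vehicle treated cultures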; conditions: S. cerevisiae cln2 rad14 strain, hits give high values
Summary of the method: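 Compounds are applied to the cln2 rad14 yeast strain, and growth is then compared with that of vehicle-treated cultures to give inhibition.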

[10] = NCI Yeast Anticancer Drug Screen. Data for the bub3 strain (AID 167); conditions: S. cerevisiae bub3 mutant strain, hits give high values
Summary of the method: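 Steps: expose the mutant yeast strain to compound; grow alongside vehicle-treated cultures; measure growth; express inhibition against the vehicle cultures.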

[11] = NCI Yeast Anticancer Drug Screen. Data for the wt2 strain (AID 169);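 note: 0% = growth of vehicle-treated yeast cultures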; conditions: S. cerevisiae wt2 strain growth inhibition, hits give high values
Summary of the method: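 This strain belongs to a panel of yeast strains with defined genetic alterations in DNA damage repair or cell cycle control. Compounds are applied, and growth inhibition is measured against vehicle-treated cultures.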

[12] = NCI Yeast Anticancer Drug Screen. Data for the mlh1 strain (AID 171);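 note: 0% = growth of vehicle-treated control cultures of the same strain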; conditions: S. cerevisiae mlh1 strain growth inhibition, hits give high values
Summary of the method: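 Growth of the mutant yeast strain after compound exposure, expressed as inhibition relative to vehicle-only controls.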

[13] = NCI Yeast Anticancer Drug Screen. Data for the sgs1 strain (AID 173);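 note: 0% = growth of vehicle-only control cultures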; conditions: S. cerevisiae sgs1 mutant, hits give high values
Summary of the method: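 Growth of a yeast strain bearing a defined genetic alteration is measured after compound treatment. Inhibition is expressed relative to vehicle-only controls.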

[14] = NCI Yeast Anticancer Drug Screen. Data for the mlh1 rad18 strain (AID 175); conditions: S. cerevisiae mlh1 rad18 strain growth inhibition, hits give high values
Summary of the method: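 Read-out is yeast growth inhibition, calculated against vehicle-only controls. The compound was applied to a strain engineered with DNA damage repair alterations.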

[15] = NCI Yeast Anticancer Drug Screen. Data for the rad18 strain (AID 177); conditions: S. cerevisiae rad18 mutant growth inhibition, hits give high values
Summary of the method: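 Growth of the mutant yeast strain after compound exposure, normalised to vehicle-only cultures.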

[16] = at 5.0 µM (retest, dose inferred, filed as 0.5)
[17] = at 50.0 µM (retest, dose inferred, filed as 5.0)

Which growth inhibition ([1]; at 1.2 µM) does the source give for O=C(/C=C\c1ccc([N+](=O)[O-])o1)Nc1ccc(Cl)cc1 here?
Its growth inhibition is 69%.

What about the growth inhibition ([1]; at 3.7 µM) of the same compound?
Its growth inhibition is 96% (active).

And the growth inhibition ([1]; at 11.0 µM)?
The growth inhibition was 98% (active).

What about the growth inhibition ([1]; at 33.0 µM) of the same compound?
The growth inhibition was 98% (active).

What about the growth inhibition ([1]; at 100.0 µM) of the same compound?
Its growth inhibition is 97% (active).

What about the growth inhibition ([2]; at 1.2 µM) of the same compound?
The growth inhibition was 6%.

What about the growth inhibition ([2]; at 3.7 µM) of the same compound?
The growth inhibition was 50%.

What about the growth inhibition ([2]; at 11.0 µM) of the same compound?
The growth inhibition was 97% (active).

What about the growth inhibition ([2]; at 33.0 µM) of the same compound?
The growth inhibition was 98% (active).

And the growth inhibition ([2]; at 100.0 µM)?
The growth inhibition was 98% (active).

What about the growth inhibition ([3]; at 1.2 µM) of the same compound?
The growth inhibition was 52%.

And the growth inhibition ([3]; at 3.7 µM)?
The growth inhibition was 69%.

And the growth inhibition ([3]; at 11.0 µM)?
The growth inhibition was 83% (active).

What about the growth inhibition ([3]; at 33.0 µM) of the same compound?
Its growth inhibition is 91% (active).

And the growth inhibition ([3]; at 100.0 µM)?
The growth inhibition was 84% (active).

And the growth inhibition ([4]; at 1.2 µM)?
The growth inhibition was 38%.

What about the growth inhibition ([4]; at 3.7 µM) of the same compound?
The growth inhibition was 82% (active).

And the growth inhibition [4, 16]?
The growth inhibition was 24%.

And the growth inhibition ([4]; at 11.0 µM)?
The growth inhibition was 97% (active).

What about the growth inhibition ([4]; at 33.0 µM) of the same compound?
The growth inhibition was 97% (active).

What about the growth inhibition [4, 17] of the same compound?
Its growth inhibition is 54%.

What about the growth inhibition ([4]; at 50.0 µM) of the same compound?
Its growth inhibition is 90.1% (active).

What about the growth inhibition ([4]; at 100.0 µM) of the same compound?
Its growth inhibition is 96% (active).

And the growth inhibition ([5]; at 1.2 µM)?
Its growth inhibition is 4%.

And the growth inhibition ([5]; at 3.7 µM)?
Its growth inhibition is 19%.

What about the growth inhibition [5, 16] of the same compound?
The growth inhibition was 23%.

And the growth inhibition ([5]; at 11.0 µM)?
Its growth inhibition is 63%.

What about the growth inhibition ([5]; at 33.0 µM) of the same compound?
Its growth inhibition is 91% (active).

What about the growth inhibition [5, 17] of the same compound?
The growth inhibition was 55%.

And the growth inhibition ([5]; at 50.0 µM)?
Its growth inhibition is 27.5%.

And the growth inhibition ([5]; at 100.0 µM)?
The growth inhibition was 95% (active).

And the growth inhibition ([6]; at 1.2 µM)?
Its growth inhibition is 21%.

And the growth inhibition ([6]; at 3.7 µM)?
The growth inhibition was 70% (active).

And the growth inhibition ([6]; at 11.0 µM)?
Its growth inhibition is 91% (active).

And the growth inhibition ([6]; at 33.0 µM)?
Its growth inhibition is 94% (active).

And the growth inhibition ([6]; at 100.0 µM)?
The growth inhibition was 96% (active).

And the growth inhibition [7, 16]?
The growth inhibition was 63%.

What about the growth inhibition [7, 17] of the same compound?
Its growth inhibition is 84% (active).

What about the growth inhibition ([7]; at 50.0 µM) of the same compound?
Its growth inhibition is 90% (active).

And the growth inhibition ([8]; at 1.2 µM)?
Its growth inhibition is -4%.

And the growth inhibition ([8]; at 3.7 µM)?
Its growth inhibition is 30%.

And the growth inhibition ([8]; at 11.0 µM)?
The growth inhibition was 73% (active).

And the growth inhibition ([8]; at 33.0 µM)?
The growth inhibition was 76% (active).

And the growth inhibition ([8]; at 100.0 µM)?
The growth inhibition was 61%.

And the growth inhibition [9, 16]?
Its growth inhibition is 14%.

And the growth inhibition [9, 17]?
Its growth inhibition is 31%.

And the growth inhibition ([9]; at 50.0 µM)?
The growth inhibition was 35.1%.

What about the growth inhibition ([10]; at 1.2 µM) of the same compound?
The growth inhibition was 0%.

What about the growth inhibition ([10]; at 3.7 µM) of the same compound?
The growth inhibition was 24%.

What about the growth inhibition [10, 16] of the same compound?
Its growth inhibition is 6%.

And the growth inhibition ([10]; at 11.0 µM)?
Its growth inhibition is 82% (active).

And the growth inhibition ([10]; at 33.0 µM)?
Its growth inhibition is 78% (active).

And the growth inhibition [10, 17]?
Its growth inhibition is 42%.

And the growth inhibition ([10]; at 50.0 µM)?
The growth inhibition was 10.4%.

And the growth inhibition ([10]; at 100.0 µM)?
The growth inhibition was 96% (active).

And the growth inhibition ([11]; at 1.2 µM)?
Its growth inhibition is 28%.

And the growth inhibition ([11]; at 3.7 µM)?
Its growth inhibition is 87% (active).

What about the growth inhibition ([11]; at 11.0 µM) of the same compound?
The growth inhibition was 99% (active).

And the growth inhibition ([11]; at 33.0 µM)?
Its growth inhibition is 99% (active).

And the growth inhibition ([11]; at 100.0 µM)?
Its growth inhibition is 98% (active).

And the growth inhibition ([12]; at 1.2 µM)?
Its growth inhibition is 1%.

And the growth inhibition ([12]; at 3.7 µM)?
The growth inhibition was 46%.

What about the growth inhibition ([12]; at 11.0 µM) of the same compound?
The growth inhibition was 94% (active).

And the growth inhibition ([12]; at 33.0 µM)?
The growth inhibition was 93% (active).

What about the growth inhibition ([12]; at 100.0 µM) of the same compound?
Its growth inhibition is 97% (active).

What about the growth inhibition ([13]; at 1.2 µM) of the same compound?
Its growth inhibition is 81% (active).

What about the growth inhibition ([13]; at 3.7 µM) of the same compound?
The growth inhibition was 94% (active).

What about the growth inhibition ([13]; at 11.0 µM) of the same compound?
The growth inhibition was 98% (active).

What about the growth inhibition ([13]; at 33.0 µM) of the same compound?
The growth inhibition was 98% (active).

And the growth inhibition ([13]; at 100.0 µM)?
The growth inhibition was 95% (active).

And the growth inhibition [14, 16]?
Its growth inhibition is 88% (active).

And the growth inhibition [14, 17]?
Its growth inhibition is 86% (active).

And the growth inhibition ([14]; at 50.0 µM)?
Its growth inhibition is 92.8% (active).

And the growth inhibition ([15]; at 1.2 µM)?
Its growth inhibition is 95% (active).

What about the growth inhibition ([15]; at 3.7 µM) of the same compound?
Its growth inhibition is 97% (active).

And the growth inhibition ([15]; at 11.0 µM)?
Its growth inhibition is 97% (active).

And the growth inhibition ([15]; at 33.0 µM)?
Its growth inhibition is 97% (active).

And the growth inhibition ([15]; at 100.0 µM)?
The growth inhibition was 93% (active).

Source: PubChem BioAssay (NCI)
